p97 inhibitor = blocks human p97 ATPase activity | recombinant p97 ATPase, Kinase-Glo ATP luminescence, 3 h | P55072 | inhibition, % at 8 µM | AID 1481 | hit rate 0.42% among 220,000; in the data active = inhibition above about 15%;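 also: 0% = DMSO vehicle and 100% = wells lacking enzyme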
M18AAP inhibitor = blocks P. falciparum M18 aspartyl aminopeptidase; hit rate 1.2% among 290,000; recombinant PfM18AAP, H-Glu-NHMec fluorogenic cleavage; inhibition, % at 7.35 µM;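 active = inhibition above the campaign mean inhibition over all tested compounds plus 3 SD, cut at about 28% in these data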;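 also: 0% = plate median of test compound wells and 100% = 2 mM ZnCl2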
UBC9 SUMO inh = SUMOylation inhibition | P63279 | HTRF SUMOylation assay, SAE1/SAE2 + UBC9, in vitro | inhibition, % at 35 µM | hit rate 0.36% among 290,000 | AID 2006; in the data active = inhibition above about 50%, passing the limit was not always enough; inconclusive = no clear call, values can overlap the other calls
Target sequence (P63279 whole entry, looked up): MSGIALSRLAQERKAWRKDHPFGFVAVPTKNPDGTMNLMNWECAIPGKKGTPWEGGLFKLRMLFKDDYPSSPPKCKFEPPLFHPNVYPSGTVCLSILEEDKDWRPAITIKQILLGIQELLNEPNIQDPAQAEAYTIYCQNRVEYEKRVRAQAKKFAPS
PHOSPHO1 block = inhibitors of human PHOSPHO1 phosphatase; AID 1565; inhibition, % at 13.3 µM; recombinant PHOSPHO1, absorbance phosphatase assay; Q8TCT1; hit rate 1.1% among 290,000; in the data active = inhibition above about 60%
Target sequence (Q8TCT1 whole entry, looked up): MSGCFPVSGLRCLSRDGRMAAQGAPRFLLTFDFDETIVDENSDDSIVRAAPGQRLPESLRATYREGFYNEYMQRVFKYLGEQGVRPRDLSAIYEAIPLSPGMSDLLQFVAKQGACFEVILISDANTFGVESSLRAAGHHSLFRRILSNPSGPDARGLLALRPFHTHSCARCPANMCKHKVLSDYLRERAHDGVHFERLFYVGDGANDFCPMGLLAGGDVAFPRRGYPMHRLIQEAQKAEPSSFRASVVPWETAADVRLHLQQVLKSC
G6PDH counter = counter-screen for G6PDH assay hits: L. mesenteroides G6PDH inhibition; AID 1020; inhibition, % at 5 µM; Purified L. mesenteroides G6PDH, diaphorase/resazurin coupled fluorescence, 45 min; hit rate 0.12% among 200,000; in the data active = inhibition above about 50%
HDAC3 inh = inhibitors of human histone deacetylase 3; recombinant HDAC3, fluorogenic peptide/trypsin coupled, fluorescence; O15379; hit rate 0.15% among 320,000; inhibition, % at 8.3 µM; in the data active = inhibition above about 26%, passing the limit was not always enough; inconclusive = no clear call, values can overlap the other calls
* marks the source's active call; other numbers are inactive results; u = inconclusive; x = no result shown. Shown are actives, neighbours in structure and some others; about 2.5% of the full set was active somewhere.

SMILES	p97 inhibitor	M18AAP inhibitor	UBC9 SUMO inh	PHOSPHO1 block	G6PDH counter	HDAC3 inh
COc1cc(C2C(C(=O)c3ccc(C)o3)=C(O)C(=O)N2c2cc(C)on2)cc(OC)c1OC (configuration not stated)	x	x	x	x	x	3.2
COc1ccc(NS(=O)(=O)c2cc(-c3nnnn3C)ccc2OC)cc1	6.2	4.9	21.2	66.1*	2.5	0.9
CC(C)(C)CC(C)(C)c1ccc(OCCOCC[N+](C)(C)Cc2ccccc2)cc1	x	x	x	x	x	39.9*
COc1cc(/C=C/C(=O)OCC(=O)NCCN2C(=O)CSC2=O)ccc1OCC#N	x	x	x	x	x	-1.2
COc1ccc(CNC(=O)c2ccccc2SCC(=O)NCc2ccco2)cc1	x	x	x	x	x	2.4
O=S(=O)(/N=C/c1c(O)ccc2ccccc12)c1cccs1	2.6	6.1	-6.4	32.0	57.3*	2.5
O=C(CSc1nc2cc(S(=O)(=O)N3CCOCC3)ccc2o1)NC1CCCc2ccccc21 (configuration not stated)	-0.5	1.6	-5.8	75.7*	20.0	1.4
CNC(=S)N/N=C/c1ccc(N(C)C)cc1	8.3	6.7	-1.9	60.8*	x	-25.8
Fc1ccc(-n2c(-c3cccs3)nc3nc4ccccc4nc32)cc1	4.1	-4.2	-1.7	-6.0	-22.1	-2.1
COc1ccc(OC)c(S(=O)(=O)N(C(C)=O)c2ccc3oc(=O)sc3c2)c1	2.8	10.6	-30.0	-5.3	3.6	5.6
CC1=C(C(=O)O)N2C(=O)C(NC(=O)c3nn(C)cc3Cl)C2SC1 (configuration not stated)	-0.4	2.4	3.6	8.1	3.9	1.8
CCN(CC)c1nc(SCC(=O)O)nc(N(CC)CC)n1	14.6*	-5.4	7.6	-13.8	-7.8	2.3
CCN(CC)c1nc(Nc2ccc(Cl)cc2)nc(OCC#N)n1	5.5	-0.5	2.8	-5.9	-0.1	31.6*
CN(CC(=O)Nn1cnnc1)S(=O)(=O)c1ccc(Br)cc1	2.5	30.4*	18.2	28.3	9.5	-6.1
CCOC(=O)C1=C(C)N=c2s/c(=C/c3ccc(OCC(=O)O)cc3)c(=O)n2C1c1ccc(OC)cc1OC (configuration not stated)	x	19.6	16.9	8.5	x	5.2
COc1ccc(NC2=CC(=O)CC(C)(C)C2)cc1OC	-5.9	7.0	11.7	-15.4	-4.0	8.6
CN(CC(=O)Nc1ccccc1Cl)CC(=O)N1CCc2ccccc21	x	x	x	x	x	5.2
O=C(NC1CC1)C1CCN(S(=O)(=O)c2ccc(Cl)c([N+](=O)[O-])c2)CC1	x	x	x	x	x	3.2
CCC(=O)N1CCN(c2ccc(NC(=O)c3ccccc3)cc2)CC1	3.7	5.0	10.2	62.9*	8.6	11.7
CC(O)CNc1nc2ccccc2n1CC(=O)NC12CC3CC(CC(C3)C1)C2 (configuration not stated)	2.3	2.5	14.0	-7.1	4.5	5.6
CCN(CC)C(=O)c1sc2nc(-c3ccccn3)[nH]c(=O)c2c1C	x	x	x	x	x	-7.5
CCN(CC)C(=O)COc1c(-c2ccco2)oc2ccccc2c1=O	x	3.7	32.5	13.8	x	-20.0
COc1ccccc1N1CCN(Cc2cc3c(cc2O)OCO3)CC1	x	15.9	12.7	23.3	x	3.2
Nn1c(C2COc3ccccc3O2)n[nH]c1=S (configuration not stated)	7.5	25.5	2.9	78.2*	x	15.5
Cc1ccc(-n2c(SCc3cc(=O)n4ccsc4n3)nnc2-c2cccnc2)c(C)c1	3.9	1.4	15.5	61.1*	3.3	5.9
SMILES	p97 inhibitor	M18AAP inhibitor	UBC9 SUMO inh	PHOSPHO1 block	G6PDH counter	HDAC3 inh
O=C(CSc1nc2ccccc2[nH]1)NCCN1CCCCC1	6.0	5.4	24.6	64.6*	11.0	1.8
O=C1/C(=C/c2ccc(N3CCCC3)cc2)NC(=S)N1C1CC1	3.4	-0.1	16.6	102.0*	10.6	9.3
CCN(C(=O)COC(=O)c1ccc(N2C(=O)c3ccccc3C2=O)cc1)C1CCS(=O)(=O)C1 (configuration not stated)	6.1	2.3	-3.0	43.6	0.7	u
Fc1ccccc1Nc1nc2c(s1)CCc1ccccc1-2	0.0	42.3*	19.3	-11.5	15.9	x
O=C(CCSc1ccccn1)c1ccccc1	3.4	55.0*	-4.5	-0.3	2.3	6.5
S=c1[nH]nc(-c2cccc(Cl)c2)n1/N=C/c1ccc(-c2ccccc2Br)o1	5.5	3.0	x	3.2	x	x
CCOC(=O)c1sc(=S)n(-c2ccc(C)cc2)c1N	0.3	29.4*	-2.5	16.2	9.8	15.9
O=C(Cc1noc2ccccc12)NNC(=S)Nc1ccccc1	-0.2	30.4*	-32.5	-53.9	9.0	-1.5
Cn1c(SCc2n[nH]c(=S)n2-c2ccccc2)nnc1-c1ccccc1	4.9	29.6*	2.7	-17.0	10.6	4.3
CC(C(=O)Nc1cc([N+](=O)[O-])ccc1Cl)N1CCN(c2ccc(O)cc2)CC1 (configuration not stated)	-1.6	28.9*	-5.6	-8.6	-11.4	1.2
COc1ccccc1CC1CC(=O)N(c2cccc(Cl)c2C)C1=O (configuration not stated)	x	2.5	6.2	8.3	x	-7.3
CCCN(C(=O)CSc1nc2ccccc2n1CC)C1CCS(=O)(=O)C1 (configuration not stated)	x	-13.3	-0.8	19.8	x	-1.0
Cc1ccc(S(=O)(=O)N2CCCCC2C(=O)N2CCN(C)CC2)cc1 (configuration not stated)	2.0	-0.6	-4.9	61.5*	7.7	0.2
CCOc1ccc(Oc2c(/C=N/NC(=O)COc3ccccc3OC)c(C)nn2-c2ccccc2)cc1	-7.7	-1.8	-10.5	-6.7	0.5	27.5*
CC1(C)CC2CC(C)(CN2C(=O)COC(=O)c2cncc(Br)c2)C1 (configuration not stated)	x	x	x	x	x	-6.5
C#CCOCCOCCOCCNc1nc(N2CCN(C(=O)[C@H]([C@@H](C)CC)n3cc([C@@H](N)Cc4ccc(O)cc4)nn3)CC2)nc(N2CCN(C(=O)[C@H](Cc3cc4ccccc4[nH]3)n3cc([C@@H](N)C(C)CC)nn3)CC2)n1 (some centres not stated)	9.1	-3.0	-9.8	15.8	5.8	u
N#CC1=C(N)SC(N)=C(C#N)C1CCc1ccccc1	1.0	9.3	7.2	7.0	-23.5	-1.1
C[C@@H](NC(=O)c1[nH]cnc1C(=O)Nc1ccon1)c1ccccc1	x	x	x	x	x	6.1
Cc1[nH]n(-c2ccccc2)c(=S)c1C=Nc1cccc([N+](=O)[O-])c1	-0.9	49.9*	-8.9	107.1*	8.5	55.0*
Cc1cccc(N2CSC3=C(C#N)C(c4ccc(C)o4)CC(=O)N3C2)c1 (configuration not stated)	17.3*	33.2*	78.4*	76.1*	11.5	-2.0
Cc1ccccc1-n1c(SCC(=O)c2cc(C)n(C)c2C)nnc1-c1ccncc1	-0.3	11.9	-4.9	93.4*	-1.1	6.8
O=C(Cn1nc(C(F)F)cc1C(F)F)NNC(=S)Nc1ccc(Cl)cc1	1.4	1.9	-21.2	99.7*	-1.9	4.8
Cc1cc(-c2ccccc2)nc(N/N=C/c2ccc([N+](=O)[O-])cc2)n1	1.3	-1.1	3.7	-6.8	-15.7	8.4
CCOC(=O)N1CCN(Cc2ccc3c(c2)OCO3)CC1	x	-1.1	3.8	x	x	-1.3
COCCNC(=O)C(c1ccc(C)cc1)N(C(=O)CCC(=O)Nc1ccccn1)C1CCCCC1 (configuration not stated)	x	-1.1	3.0	46.2	x	-10.7

Bioassay records: PubChem BioAssay, several laboratories
